Experimental data from the supplement of paper PMC10849652.
About 8,800 targets were measured; listed, in parts, are those with a hit and a random draw of the rest. About 0.5% of all pairs of compound and target were hits. Values without a mark were called inactive.

Tests used:
Experiment in all cases: log2 fold change, soluble protein after heating vs DMSO (PISA); higher = thermal stabilisation; K562 lysate, 10 uM; active = over 0.2 and 3.5 SD of the protein, either way, in both replicates (recomputed)
nilotinib = compound: Cc1cn(-c2cc(NC(=O)c3ccc(C)c(Nc4nccc(-c5cccnc5)n4)c3)cc(C(F)(F)F)c2)cn1 [nilotinib]
How it was run: (§1)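 Thermal stability, expressed as log-two fold change relative to solvent controls, is given from duplicates. Crude K562 extract in PBS pH 7.4 with 1 mM MgCl2, at 1 mg/mL protein, was treated with 10 μM compound for 30 min and heated in aliquots for 3 min across 48°C-58°C. After pooling, adjustment to 0.5% NP-40 at 4°C and centrifugation at 21,000xg for 90 min, supernatant protein was measured by TMTpro 16plex LC-MS/MS with channel sums equalised.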

[1] = compound: Cc1nc(Nc2n[nH]c3c2CN(C(=O)N[C@H](CN(C)C)c2ccccc2)C3(C)C)c2sccc2n1
How it was run: as §1

dasatinib = compound: Cc1nc(Nc2ncc(C(=O)Nc3c(C)cccc3Cl)s2)cc(N2CCN(CCO)CC2)n1 [dasatinib]
How it was run: as §1

[2] = compound: Cc1ncc(-c2ccnc(Nc3ccc(S(C)(=O)=O)cc3)n2)n1C(C)C
How it was run: as §1

[3] = compound: Cn1cc(-c2ccc3c(c2)CCN3C(=O)Cc2cccc(C(F)(F)F)c2)c2c(N)ncnc21
How it was run: as §1

quisinostat = compound: Cn1cc(CNCC2CCN(c3ncc(C(=O)NO)cn3)CC2)c2ccccc21 [quisinostat]
How it was run: as §1

tipifarnib = compound: Cn1cncc1[C@@](N)(c1ccc(Cl)cc1)c1ccc2c(c1)c(-c1cccc(Cl)c1)cc(=O)n2C [tipifarnib]
How it was run: as §1

[4] = compound: NC(=O)Nc1cc(-c2cccc(F)c2)sc1C(=O)N[C@H]1CCCNC1
How it was run: as §1

[5] = compound: NC(=O)c1cnc(N[C@@H]2CCCC[C@@H]2N)nc1Nc1cccc(-n2nccn2)c1
How it was run: as §1

[6] = compound: NC1(c2ccc(-c3nc4ccn5c(=O)[nH]nc5c4cc3-c3ccccc3)cc2)CCC1
How it was run: as §1

[7] = compound: NCC(=O)Nc1ccc(-n2nc(C(F)(F)F)cc2-c2ccc3c(ccc4ccccc43)c2)cc1
How it was run: as §1

vorinostat = compound: O=C(CCCCCCC(=O)Nc1ccccc1)NO [vorinostat]
How it was run: as §1

silmitasertib = compound: O=C(O)c1ccc2c(c1)nc(Nc1cccc(Cl)c1)c1ccncc12 [silmitasertib]
How it was run: as §1

[8] = compound: O=C1NC(=O)C(c2cnc3ccccn23)=C1c1cn2c3c(cc(F)cc13)CN(C(=O)N1CCCCC1)CC2
How it was run: as §1

entospletinib = compound: c1cn2cc(-c3ccc4cn[nH]c4c3)nc(Nc3ccc(N4CCOCC4)cc3)c2n1 [entospletinib]
How it was run: as §1

UniProt Q86WJ1, sequence (Q86WJ1 whole entry, looked up): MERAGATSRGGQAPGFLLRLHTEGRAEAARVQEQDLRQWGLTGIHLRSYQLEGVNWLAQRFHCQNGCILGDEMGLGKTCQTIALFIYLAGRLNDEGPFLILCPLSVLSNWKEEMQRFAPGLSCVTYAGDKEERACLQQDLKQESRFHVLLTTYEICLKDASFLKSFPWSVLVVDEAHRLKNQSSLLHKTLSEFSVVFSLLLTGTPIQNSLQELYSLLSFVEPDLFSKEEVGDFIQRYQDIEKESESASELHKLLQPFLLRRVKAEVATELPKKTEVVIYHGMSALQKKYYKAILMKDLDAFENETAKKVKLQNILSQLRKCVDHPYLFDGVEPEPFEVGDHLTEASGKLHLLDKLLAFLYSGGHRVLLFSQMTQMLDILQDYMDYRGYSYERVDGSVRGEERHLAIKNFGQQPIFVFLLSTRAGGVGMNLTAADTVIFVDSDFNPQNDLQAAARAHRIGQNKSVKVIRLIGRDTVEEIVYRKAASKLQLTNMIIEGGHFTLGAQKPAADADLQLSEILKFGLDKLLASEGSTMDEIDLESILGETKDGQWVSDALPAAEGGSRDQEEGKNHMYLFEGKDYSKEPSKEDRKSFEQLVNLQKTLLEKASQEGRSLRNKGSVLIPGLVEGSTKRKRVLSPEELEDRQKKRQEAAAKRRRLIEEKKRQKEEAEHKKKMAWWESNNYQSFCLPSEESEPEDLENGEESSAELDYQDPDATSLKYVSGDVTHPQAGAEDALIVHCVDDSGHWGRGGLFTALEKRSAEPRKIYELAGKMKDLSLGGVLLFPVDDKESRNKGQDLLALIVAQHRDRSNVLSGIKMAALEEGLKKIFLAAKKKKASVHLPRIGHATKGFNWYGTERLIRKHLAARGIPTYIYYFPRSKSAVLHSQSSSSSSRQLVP
UniProt Q8N7R7, sequence (Q8N7R7 whole entry, looked up): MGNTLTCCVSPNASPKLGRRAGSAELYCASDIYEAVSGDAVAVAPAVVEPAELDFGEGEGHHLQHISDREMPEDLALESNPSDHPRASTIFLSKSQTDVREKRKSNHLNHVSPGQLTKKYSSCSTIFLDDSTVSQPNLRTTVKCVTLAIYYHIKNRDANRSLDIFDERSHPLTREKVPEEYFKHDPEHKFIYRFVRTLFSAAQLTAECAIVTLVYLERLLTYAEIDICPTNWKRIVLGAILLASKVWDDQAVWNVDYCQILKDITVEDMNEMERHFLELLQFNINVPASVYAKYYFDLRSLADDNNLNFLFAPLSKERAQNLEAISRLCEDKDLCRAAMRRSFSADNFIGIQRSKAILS
UniProt O95429, sequence (O95429 whole entry, looked up): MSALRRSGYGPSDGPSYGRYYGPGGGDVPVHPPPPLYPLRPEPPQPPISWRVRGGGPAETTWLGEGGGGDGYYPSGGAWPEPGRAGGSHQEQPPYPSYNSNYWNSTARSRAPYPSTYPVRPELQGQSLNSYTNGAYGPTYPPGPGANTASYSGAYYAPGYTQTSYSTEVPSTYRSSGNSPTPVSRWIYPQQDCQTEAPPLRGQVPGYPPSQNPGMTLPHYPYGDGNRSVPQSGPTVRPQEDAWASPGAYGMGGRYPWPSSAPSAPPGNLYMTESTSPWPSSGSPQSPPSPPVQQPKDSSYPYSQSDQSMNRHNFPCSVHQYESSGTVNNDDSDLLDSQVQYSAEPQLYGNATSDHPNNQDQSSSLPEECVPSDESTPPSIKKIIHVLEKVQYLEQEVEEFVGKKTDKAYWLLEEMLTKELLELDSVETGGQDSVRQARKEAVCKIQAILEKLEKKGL
UniProt Q9Y6K0, sequence (Q9Y6K0 whole entry, looked up): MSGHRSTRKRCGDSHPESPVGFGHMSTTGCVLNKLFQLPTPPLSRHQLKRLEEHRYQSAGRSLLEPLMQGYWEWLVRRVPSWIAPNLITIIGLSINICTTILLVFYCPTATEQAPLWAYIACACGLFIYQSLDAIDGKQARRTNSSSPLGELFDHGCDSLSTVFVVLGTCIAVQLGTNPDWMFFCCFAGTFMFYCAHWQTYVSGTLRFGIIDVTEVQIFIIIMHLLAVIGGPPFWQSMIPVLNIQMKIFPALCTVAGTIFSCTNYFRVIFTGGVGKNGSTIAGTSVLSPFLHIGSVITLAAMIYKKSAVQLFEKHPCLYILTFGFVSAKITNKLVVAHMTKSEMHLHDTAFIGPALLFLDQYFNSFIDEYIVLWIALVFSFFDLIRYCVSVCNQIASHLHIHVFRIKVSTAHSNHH
UniProt P49589, sequence (P49589 whole entry, looked up): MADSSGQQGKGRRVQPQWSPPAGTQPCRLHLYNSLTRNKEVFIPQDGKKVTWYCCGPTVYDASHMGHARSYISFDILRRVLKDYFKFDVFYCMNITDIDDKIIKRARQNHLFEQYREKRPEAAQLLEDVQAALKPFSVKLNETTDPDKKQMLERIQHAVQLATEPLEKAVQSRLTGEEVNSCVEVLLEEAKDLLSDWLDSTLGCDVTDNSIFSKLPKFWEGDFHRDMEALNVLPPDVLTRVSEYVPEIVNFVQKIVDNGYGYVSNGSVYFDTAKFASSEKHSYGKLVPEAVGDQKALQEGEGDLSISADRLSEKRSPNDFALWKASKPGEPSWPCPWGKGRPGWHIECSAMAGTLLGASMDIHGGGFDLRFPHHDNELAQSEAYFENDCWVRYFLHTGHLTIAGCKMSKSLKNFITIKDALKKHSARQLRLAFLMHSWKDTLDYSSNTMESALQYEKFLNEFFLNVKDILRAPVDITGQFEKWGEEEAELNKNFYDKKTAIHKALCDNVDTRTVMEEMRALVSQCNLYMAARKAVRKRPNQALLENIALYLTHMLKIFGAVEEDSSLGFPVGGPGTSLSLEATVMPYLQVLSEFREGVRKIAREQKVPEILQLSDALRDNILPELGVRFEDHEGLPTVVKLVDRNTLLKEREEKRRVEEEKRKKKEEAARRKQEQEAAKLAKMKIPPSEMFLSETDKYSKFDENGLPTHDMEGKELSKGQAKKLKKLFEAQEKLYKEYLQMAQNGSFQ
UniProt Q8N163, sequence (Q8N163 whole entry, looked up): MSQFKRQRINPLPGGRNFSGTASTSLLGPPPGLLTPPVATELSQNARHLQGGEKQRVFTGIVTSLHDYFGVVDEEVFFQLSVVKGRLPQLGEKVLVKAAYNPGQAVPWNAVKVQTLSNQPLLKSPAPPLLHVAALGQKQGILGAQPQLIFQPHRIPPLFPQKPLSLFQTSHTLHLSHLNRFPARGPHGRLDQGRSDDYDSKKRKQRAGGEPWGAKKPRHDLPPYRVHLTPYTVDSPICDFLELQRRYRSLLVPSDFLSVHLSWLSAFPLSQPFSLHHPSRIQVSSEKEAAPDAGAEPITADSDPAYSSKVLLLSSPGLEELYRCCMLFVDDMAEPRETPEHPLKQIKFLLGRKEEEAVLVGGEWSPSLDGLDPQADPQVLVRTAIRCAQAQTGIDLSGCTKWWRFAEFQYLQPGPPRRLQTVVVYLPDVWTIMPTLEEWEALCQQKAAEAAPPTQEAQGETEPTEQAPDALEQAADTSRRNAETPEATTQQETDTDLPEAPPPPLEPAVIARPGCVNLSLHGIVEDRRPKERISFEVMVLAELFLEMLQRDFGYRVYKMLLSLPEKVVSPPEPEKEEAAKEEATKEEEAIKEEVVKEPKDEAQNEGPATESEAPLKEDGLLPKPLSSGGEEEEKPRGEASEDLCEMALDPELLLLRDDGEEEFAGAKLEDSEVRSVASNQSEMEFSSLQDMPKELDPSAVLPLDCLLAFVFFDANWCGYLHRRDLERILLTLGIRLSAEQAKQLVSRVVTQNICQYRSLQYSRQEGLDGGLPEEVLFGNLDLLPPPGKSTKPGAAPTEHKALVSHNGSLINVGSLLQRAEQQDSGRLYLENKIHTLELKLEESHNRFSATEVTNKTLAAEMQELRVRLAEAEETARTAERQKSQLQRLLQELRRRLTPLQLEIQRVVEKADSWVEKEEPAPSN
UniProt Q8IWY9, sequence (Q8IWY9 whole entry, looked up): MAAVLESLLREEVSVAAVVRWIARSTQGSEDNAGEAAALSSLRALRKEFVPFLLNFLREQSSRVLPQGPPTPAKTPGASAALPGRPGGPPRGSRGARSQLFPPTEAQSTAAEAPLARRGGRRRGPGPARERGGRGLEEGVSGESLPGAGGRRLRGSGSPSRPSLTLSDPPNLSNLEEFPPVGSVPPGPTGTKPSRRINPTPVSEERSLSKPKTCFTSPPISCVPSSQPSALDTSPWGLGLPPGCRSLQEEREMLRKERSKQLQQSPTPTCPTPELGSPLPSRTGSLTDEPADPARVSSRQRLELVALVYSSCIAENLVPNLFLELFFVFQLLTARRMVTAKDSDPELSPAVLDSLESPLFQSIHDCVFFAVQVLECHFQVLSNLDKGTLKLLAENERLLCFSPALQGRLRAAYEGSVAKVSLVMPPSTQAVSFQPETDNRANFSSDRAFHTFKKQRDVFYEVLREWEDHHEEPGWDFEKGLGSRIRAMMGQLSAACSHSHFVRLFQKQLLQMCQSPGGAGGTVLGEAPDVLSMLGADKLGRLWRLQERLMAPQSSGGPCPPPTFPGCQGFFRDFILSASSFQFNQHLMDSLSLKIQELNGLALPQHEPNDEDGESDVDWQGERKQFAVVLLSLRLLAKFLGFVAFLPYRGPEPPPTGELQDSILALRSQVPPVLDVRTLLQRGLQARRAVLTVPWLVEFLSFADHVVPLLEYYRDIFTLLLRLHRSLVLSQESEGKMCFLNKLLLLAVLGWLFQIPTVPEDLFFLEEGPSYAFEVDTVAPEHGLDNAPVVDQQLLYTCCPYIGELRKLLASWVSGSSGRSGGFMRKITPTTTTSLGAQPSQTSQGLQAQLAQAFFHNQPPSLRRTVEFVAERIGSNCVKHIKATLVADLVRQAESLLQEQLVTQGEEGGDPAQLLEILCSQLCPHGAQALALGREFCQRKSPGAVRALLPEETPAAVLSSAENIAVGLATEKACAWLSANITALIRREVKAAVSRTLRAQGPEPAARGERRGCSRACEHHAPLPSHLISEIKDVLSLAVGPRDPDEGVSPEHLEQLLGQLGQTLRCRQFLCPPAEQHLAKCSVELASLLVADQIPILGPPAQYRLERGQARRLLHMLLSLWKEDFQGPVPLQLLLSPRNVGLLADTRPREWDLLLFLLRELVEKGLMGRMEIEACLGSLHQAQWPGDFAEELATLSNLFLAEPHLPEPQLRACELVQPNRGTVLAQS

| Target | log2 fold change (nilotinib) | log2 fold change [1] | log2 fold change (dasatinib) | log2 fold change [2] | log2 fold change [3] | log2 fold change (quisinostat) | log2 fold change (tipifarnib) | log2 fold change [4] | log2 fold change [5] | log2 fold change [6] | log2 fold change [7] | log2 fold change (vorinostat) | log2 fold change (silmitasertib) | log2 fold change [8] | log2 fold change (entospletinib) |
| --- | --- | --- | --- | --- | --- | --- | --- | --- | --- | --- | --- | --- | --- | --- | --- |
| CCAR2 (UniProt Q8N163) | -0.001 | -0.016 | -0.069 | -0.017 | 0.018 | -0.033 | -0.013 | 0.027 | 0.014 | -0.007 | 0.01 | -0.399 (active) | 0.002 | -0.02 | 0.02 |
| ATP9B (UniProt O43861) | 0.05 | 0.164 | -0.04 | -0.069 | -0.049 | 0.009 | -0.08 | -0.021 | 0.107 | 0.064 | 0.013 | 0.012 | 0.005 | -0.045 | 0 |
| CHD1L (UniProt Q86WJ1) | -0.01 | -0.012 | -0.024 | 0 | 0.024 | -0.114 | 0.032 | 0.111 | 0.028 | -0.039 | 0.01 | -0.277 (active) | 0.015 | 0.164 | 0.046 |
| BPHL (UniProt Q86WA6) | -0.049 | 0.084 | 0.008 | -0.043 | 0.055 | -0.02 | 0.01 | -0.03 | 0.016 | 0.022 | -0.093 | 0.143 | 0.049 | -0.006 | 0.028 |
| AURKAIP1 (UniProt Q9NWT8) | -0.072 | -0.019 | 0 | 0 | -0.058 | -0.02 | -0.041 | 0.055 | 0.042 | -0.071 | 0.073 | 0.08 | -0.01 | 0.071 | -0.081 |
| CBR1 (UniProt P16152) | 0.046 | 0.046 | 0.1 | 0.076 | -0.02 | 0.113 | -0.001 | -0.021 | -0.02 | 0.016 | -0.01 | -0.377 (active) | -0.024 | 0.033 | 0.006 |
| CAD (UniProt P27708) | 0.004 | 0.013 | -0.094 | -0.001 | 0.038 | -0.02 | -0.005 | 0.023 | -0.006 | 0.004 | 0.012 | -0.067 | 0.026 | 0.008 | 0 |
| C3 (UniProt P01024) | 0.001 | 0.027 | 0.069 | -0.006 | -0.022 | -0.085 | 0.027 | -0.025 | -0.066 | 0.012 | 0.024 | -0.098 | 0.008 | 0.062 | -0.036 |
| CEPT1 (UniProt Q9Y6K0) | -0.053 | -0.015 | -0.018 | 0.028 | 0.06 | -0.021 | -0.068 | 0.028 | -0.008 | -0.094 | -0.037 | 0.103 | -0.016 | 0.029 | -0.016 |
| CDC42BPA isoform 6 (UniProt Q5VT25) | -0.01 | 0.003 | 0.012 | 0.013 | 0.048 | 0.025 | 0 | 0.004 | -0.002 | 0.024 | -0.008 | -0.224 (active) | 0.018 | 0.001 | 0 |
| CDC40 (UniProt O60508) | -0.015 | -0.026 | -0.005 | 0.039 | 0.058 | -0.138 | 0.046 | 0.02 | 0.063 | 0.097 | 0.029 | 0.08 | 0.015 | 0.005 | 0.014 |
| CDAN1 (UniProt Q8IWY9) | -0.029 | 0.022 | -0.055 | -0.014 | -0.037 | -0.09 | -0.026 | 0.066 | 0.017 | -0.032 | 0.019 | -0.326 (active) | 0.05 | 0.056 | -0.006 |
| BOLA2 (UniProt Q9H3K6) | 0.039 | -0.036 | -0.002 | -0.021 | 0.009 | 0.063 | 0.01 | -0.042 | -0.013 | 0.096 | -0.085 | 0.1 | 0.039 | -0.039 | -0.015 |
| CCNB1 (UniProt P14635) | -0.04 | 0.037 | -0.016 | 0.369 (active) | -0.021 | 0.035 | -0.005 | 0.005 | 0.165 | 0.006 | 0.05 | -0.008 | -0.013 | -0.02 | -0.009 |
| BAG4 (UniProt O95429) | -0.154 | -0.039 | 0.027 | 0.014 | 0.015 | 0.019 | -0.011 | 0.01 | 0.018 | 0.038 | -0.013 | 0.03 | -0.067 | -0.025 | 0.007 |
| ATE1 isoform 2 (UniProt O95260) | -0.099 | -0.006 | 0.069 | -0.032 | 0.017 | -0.014 | 0.025 | 0.034 | -0.002 | 0.014 | -0.068 | -0.444 (active) | 0.041 | -0.01 | -0.008 |
| CCNYL1 (UniProt Q8N7R7) | -0.001 | -0.033 | 0.034 | 0.043 | -0.003 | -0.078 | -0.08 | 0.008 | 0.075 | -0.006 | -0.013 | -0.674 (active) | 0.079 | 0.019 | -0.005 |
| C3orf33 (UniProt Q6P1S2) | -0.105 | -0.15 | -0.013 | 0.009 | -0.072 | -0.14 | 0.007 | 0.274 | 0.094 | 0.123 | -0.085 | -0.118 | -0.137 | 0.023 |  |
| CARS isoform 3 (UniProt P49589) | -0.019 | -0.007 | -0.024 | -0.007 | 0.012 | 0.048 | 0.007 | 0.004 | 0.001 | -0.01 | 0.018 | -0.254 (active) | 0.018 | -0.049 | 0.008 |
| ATG4A (UniProt Q8WYN0) | -0.022 | 0.018 | -0.064 | 0.037 | -0.038 | -0.042 | -0.015 | 0.096 | -0.02 | 0 | -0.059 | -0.543 (active) | 0.034 | 0.001 | 0.004 |
| CAMK1 (UniProt Q14012) | -0.086 | 0.04 | 0.021 | 0.064 | 0.008 | -0.12 | -0.071 | 0.194 | 0.018 | -0.023 | -0.13 | 0.027 | -0.059 | 0.062 | 0.115 |
